# PubChem BioAssay AID2685 (National Center for Advancing Translational Sciences (NCATS), 2010)
# Among all 320,000 compounds or so, about 2,100 (0.66%) were called active. Inconclusive results (about 53%) are left out. This is one part of a sample in which actives are shown more often than they occur. Calls come from the whole dose curve; as a rule, active = well fitted inhibition curve with a large enough effect in the signal ratio, with a control signal flat (not every such curve was filed as active); inconclusive = small, poorly fitted or top-dose-only effect, or effect the other way, or a change in a side signal; inactive = flat fitted curve, though single readings scatter; the % refers to the signal ratio.
# Experiment: qHTS Assay for Lipid Storage Modulators in Drosophila S3 Cells;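 for cell number change: cells counted by Cell Tracker Red CMTPX staining in the red channel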; for lipid storage change, negative = inhibition: % is set by controls: 0 for no effect and ±100 for the full control effect
# Settings: BODIPY lipid droplet fluorescence, 18-24 h, cells fed with added oleic acid; cell number change: measured here: cell count max response; series mostly up to 46.1 µM; lipid storage change, negative = inhibition: at the top concentration
# In short: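 Drosophila S3 cells got compounds at several concentrations plus oleic acid (400 uM solution). Laser-scanning cytometry with 488 nm excitation read lipid droplets at 500-530 nm and cells at 575-640 nm. Percent activity was relative to 20 uM Triacsin C.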
# Potency is the fitted concentration of half-maximal effect.
Structure (SMILES),"lipid storage change, negative = inhibition",cell number change [%],Potency,outcome
O=C(C1COc2ccccc2O1)N1CCCC1 (stereo not given),,0.347,6.51 µM (active),
Cc1ccc(NC(=O)Nc2cccc([N+](=O)[O-])c2)cc1F,,-9.68,9.2 µM (active),
Cc1cc(C(=O)NNC(=S)NCc2ccco2)nn1C,24.4% (inactive),,,
CC(C)N(C)Cc1nnnn1CC(=O)NCc1cc(F)cc(C(F)(F)F)c1,-4.82% (inactive),-9.03,,
CCOc1ccc(N2C(=O)Cc3ccccc3C2=O)cc1,,0.833,29.1 µM (active),
COc1cc2c(cc1NC(=O)c1cccnc1)CCCC2,13.4% (inactive),-6.97,,
CC1CC1C(=O)Nc1nc(-c2ccccn2)cs1 (stereo not given),,,,inactive
CCn1cc(C2CC(=O)NC2=O)c2ccccc21 (stereo not given),,,,inactive
COC(=O)C1=C(C)N(C)C(=O)NC1c1ccccc1 (stereo not given),,-9.2,29.1 µM (active),
Cc1ccc(C(C(=O)NCc2ccc(F)cc2)N(Cc2ccco2)C(=O)c2snc(C(N)=O)c2N)o1 (stereo not given),,-23,13 µM (active),
CCOC(=O)c1cc(C)n(-c2ccccc2)c1C,3.49% (inactive),,,
CS(=O)(=O)c1ccc(C(=O)NCc2ccc(F)cc2)cc1,1.05% (inactive),23,,
COc1ccc(S(=O)(=O)N2CCCC(C(=O)N3CCOCC3)C2)cc1C (stereo not given),,17.1,,inactive
CCn1c2ccccc2c2cc(NC(=O)CN(C)CC(=O)Nc3ccc(N4CCOCC4)cc3)ccc21,-0.511% [at 9.22 µM] (inactive),-4.9,,
Cc1noc(C)c1COc1ccc(C(=O)O)cc1,3.4% (inactive),4.42,,
COc1ccc(C(=O)Nc2ccc3[nH]c(-c4cccc(OC)c4)cc(=O)c3c2)cc1,-2.62% (inactive),4.73,,
C=CCn1c(O)c(C=Nc2ccccc2)sc1=S,12.5% (inactive),8.83,,
OCCC1CN(Cc2nc3c(s2)CCCC3)CCN1Cc1ccccc1 (stereo not given),8.62% (inactive),17.4,,
Clc1ccccc1-c1ncnc2ccc(Br)cc12,-0.0835% (inactive),-18.5,,
C#CCOCCOCCOCCNc1nc(N2CCN(C(=O)[C@H](CCC(=O)O)n3cc(C(N)CO)nn3)CC2)nc(N2CCN(C(=O)[C@H](Cc3cc4ccccc4[nH]3)n3cc(C(N)[C@H](C)CC)nn3)CC2)n1 (stereo not given in full),-13% (inactive),10.5,,
C=CCn1c(=S)[nH]c2scc(-c3ccco3)c2c1=O,,8.4,,inactive
Cc1nc2ccccc2n1CSc1ccccc1,,7.45,,inactive
COc1cccc(OC)c1NC(=O)C1CCCN1C(=O)NCc1ccccc1 (stereo not given),,-20.9,29.1 µM (active),
COc1ccc(CCNC(=O)C(=O)N2CCCCC2)cc1OC,-1.78% (inactive),6.42,,

Structure (SMILES),"lipid storage change, negative = inhibition",cell number change [%],Potency,outcome
Cc1cc[n+](-c2nc3ccccc3nc2[N-]S(=O)(=O)c2cccs2)cc1C,6.93% (inactive),-0.563,,
Cc1ccc(/C=N/NC(=O)c2ccc(C(=O)N/N=C/c3ccc(C)s3)o2)s1,,10.7,,inactive
COc1ccc(C2CC2/C(C)=N/OC(=O)c2cccs2)cc1 (stereo not given),,,,inactive
COc1cc(Cl)cc(C(=O)O)c1OCC(=O)O,7.31% (inactive),3.53,,
COc1ccc(NC(=O)CSc2nnnn2C2CCCC2)cc1,15% (inactive),9.25,,
CCC(C)C(=O)Nc1ccc(OC)cc1OC (stereo not given),,17.4,23.1 µM (active),
COCCCNC(=S)Nc1ccc2nc(N3CCOCC3)cc(C)c2c1,1.62% (inactive),0.741,,
COCCNC(=O)CSc1nnc(NC(=O)C2CC(=O)N(c3ccccc3OC)C2)s1 (stereo not given),,3.03,,inactive
Cn1nc(-c2ccccc2)c(CO)c1Oc1cccc(C(F)(F)F)c1,14.8% (inactive),9.06,,
COc1cc2c(cc1OC)C(COc1ccc(F)cc1)N(C(C)=O)CC2 (stereo not given),-27.7% (inactive),-4.23,,
COc1ccc(Cl)cc1NC(=S)NC(=O)c1ccco1,17.2% (inactive),1.24,,
Cn1c(SCC(=O)N2CCN(c3ccccc3)CC2)nnc1-c1ccccc1,,1.56,,inactive
CC1(C)CC(=O)C=C(NCCc2ccc(S(N)(=O)=O)cc2)C1,,7.43,29.1 µM (active),
Cc1cc(C)n2nc(C(=O)OCC(=O)NNC(=O)c3ccc(Cl)cc3)nc2n1,-21.1% (inactive),-14.4,,
Cc1ccccc1-n1c(SCC(=O)N2CCOCC2)nc(O)c(Cc2ccccc2)c1=O,,15.6,,inactive
O=C1CN(C(=O)c2ccccc2F)C(c2ccc(F)cc2)c2cc(Br)ccc2N1 (stereo not given),-0.107% (inactive),-12.8,,
O=C(Cc1ccccc1)NNS(=O)(=O)c1ccc([N+](=O)[O-])cc1,,0.088,1.46 µM (active),
CCCN(C(=O)COC(=O)CCOc1ccccc1)c1c(N)n(Cc2ccccc2)c(=O)[nH]c1=O,,-10.8,14.6 µM (active),
Cc1nnc(SCC(=O)Nc2ccc(N3CCOCC3)cc2)n1-c1ccccc1,-19.7% (inactive),-17.5,,
CSCC(=O)N1CCCC(CO)(CCCc2ccccc2)C1 (stereo not given),20.8% (inactive),-13.7,,
N#C/C(=C\c1ccc(OCc2ccccc2)cc1)C(=O)Nc1ccc(C(=O)O)cc1,,12.2,20.6 µM (active),
Cc1ccc(/C=C(\C#N)C(=O)NCc2ccco2)o1,4.22% (inactive),,,
CN1CCN(C(=O)C(=O)c2cn(CC(=O)N3CCCC3)c3ccccc23)CC1,-2.97% (inactive),-8.67,,
COc1ccc(CCN(C)C(=O)c2cc(-c3ccccc3)nc3ccccc23)cc1OC,,-2.7,,inactive
